iPSC survival up: hiPSC single-cell survival enhancement; ATPlite luminescence; 100% = ROCK inhibitor wells, 0% = DMSO; survival enhancement, % at 20 µM; actives 0.044% (n = 360,000); in the data active = survival enhancement above about 18%;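 note: cells exposed to compounds for 16 hours before the ATP read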
ABCB6 inh 2: human ABCB6 transporter inhibition; actives 0.19% (n = 360,000); fluorescence ratio to DMSO, % at 10 µM; AID 602162; K562-ABCB6 porphyrin accumulation, flow cytometry, 1 h; active compounds read low; Q9NP58;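 active = fluorescence ratio to DMSO below 75%, the collection mean minus 3 SD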;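 note: signal is porphyrin accumulated inside mitochondria; lower ratio means ABCB6 inhibition with less porphyrin fluorescence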
Target sequence (Q9NP58 whole entry, looked up): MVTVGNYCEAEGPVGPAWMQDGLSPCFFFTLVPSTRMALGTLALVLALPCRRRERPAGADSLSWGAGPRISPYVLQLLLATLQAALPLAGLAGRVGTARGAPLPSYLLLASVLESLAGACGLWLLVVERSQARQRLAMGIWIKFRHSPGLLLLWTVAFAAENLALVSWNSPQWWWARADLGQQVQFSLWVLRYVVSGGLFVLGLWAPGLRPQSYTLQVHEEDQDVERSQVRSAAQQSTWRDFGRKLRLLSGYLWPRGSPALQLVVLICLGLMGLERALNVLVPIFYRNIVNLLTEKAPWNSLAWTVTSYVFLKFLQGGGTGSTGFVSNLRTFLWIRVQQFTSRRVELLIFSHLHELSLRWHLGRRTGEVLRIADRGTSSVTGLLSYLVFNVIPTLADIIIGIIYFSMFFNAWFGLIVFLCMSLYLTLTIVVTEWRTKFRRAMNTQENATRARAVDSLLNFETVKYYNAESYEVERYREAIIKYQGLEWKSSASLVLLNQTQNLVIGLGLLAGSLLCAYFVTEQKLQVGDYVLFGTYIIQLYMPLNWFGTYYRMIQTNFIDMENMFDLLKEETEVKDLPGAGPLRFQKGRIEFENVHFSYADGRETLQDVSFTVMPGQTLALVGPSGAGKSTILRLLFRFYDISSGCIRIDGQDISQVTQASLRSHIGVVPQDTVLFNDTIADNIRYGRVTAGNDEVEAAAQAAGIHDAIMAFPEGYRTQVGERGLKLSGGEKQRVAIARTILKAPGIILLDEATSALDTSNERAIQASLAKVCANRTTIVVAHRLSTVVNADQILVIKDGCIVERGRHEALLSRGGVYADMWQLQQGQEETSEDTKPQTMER
NRP1-CendR mod: modulators of CendR peptide binding to human neuropilin-1 | FAM-RPARPAR peptide binding to NRP-1, fluorescence polarization | O14786 | actives 0.85% (n = 360,000) | inhibition, % at 25 µM | AID 602438;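 active = inhibition or corrected inhibition above about 18%, plus a signal ratio from 0.5 to 1.5, limit read from the data, passing the limit was not always enough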
ARNT TACC3 PPI: disrupts binding between human ARNT and TACC3. Q9Y6A5. AID 623870. AlphaScreen His-ARNT PAS-B/GST-TACC3 binding, luminescence; TACC3 fragment carries E629A point mutation. inhibition, % at 9.99 µM. actives 0.66% (n = 390,000);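 active = mean inhibition of replicates at least 50% and at least half of replicates each reaching 50%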
GSIS activator: GLuc luminescence reporter in INS-1E cells, primary screen for activators of glucose-dependent secretion of insulin. INS-1E GLuc reporter insulin secretion, 2-3 h. activation, % at 16.6 µM. actives 0.61% (n = 370,000). AID 743287;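 active = lowest replicate activation of at least 40%, so every replicate reaches that level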
Each line names hits and unclear results; the compound was inactive in the other large screens; ! = not active in a repeat. This is a sample that favours compounds with a hit; in the whole collection about 1.8% have one here.

Cc1ccnc(NC(c2ccccc2)c2ccc3cccnc3c2O)c1 (stereo not given)	NRP1-CendR mod 33
CCOc1ccc(CCNC(=O)COC(=O)COc2ccc(Br)cc2)cc1OCC	GSIS activator 69
COc1cccc(C2CC(=O)N3CN(c4cccc(Cl)c4C)CSC3=C2C#N)c1OC (stereo not given)	iPSC survival up 27 (no result: GSIS activator)
N#C/C(=C/c1ccc(-c2ccc(S(N)(=O)=O)cc2)o1)C(=O)Nc1ccccc1	GSIS activator 116.3
COc1ccc(-c2noc(-c3ccccc3C(=O)N3CCOCC3)n2)cc1	NRP1-CendR mod 25.5 (no result: GSIS activator)
Cc1oc2c(C)c3oc(=O)c(CCC(=O)O)c(C)c3cc2c1-c1ccccc1	ARNT TACC3 PPI 26
Cc1nc2sc(C#N)c(N)c2c2c1CCCC2	none (no result: GSIS activator)
Cc1ccc2[nH]c3nc(NN)nnc3c2c1	ARNT TACC3 PPI 61
COc1ccc(-c2ccccc2[C@@H]2[C@@H](C#N)N(C(=O)C3CCOCC3)[C@H]2CO)cc1	none (no result: iPSC survival up, ABCB6 inh 2, NRP1-CendR mod, ARNT TACC3 PPI)
CCOC(=O)c1[nH]c2ccc(OC)cc2c1NC(=O)CCN1CCSCC1	none
CC(=O)N(C)C[C@@H]1Oc2ccc(NC(=O)NC(C)C)cc2C(=O)N(C)C[C@@H]1C	none (no result: iPSC survival up, ABCB6 inh 2, NRP1-CendR mod, ARNT TACC3 PPI)
O=C(Nc1ccc(F)cc1)Nc1cc(OCC(F)(F)F)cc(OCC(F)(F)F)c1	GSIS activator 128
CC(C)(C)OC(=O)NCCCC[C@H](NC(=O)c1nc[nH]c1C(=O)N[C@@H](CCCCNC(=O)OC(C)(C)C)C(=O)OC(C)(C)C)C(=O)OC(C)(C)C	none (no result: GSIS activator)
Nc1c(C(=O)OCC(=O)Nc2cccc([N+](=O)[O-])c2)[nH]c(=O)[nH]c1=O	ARNT TACC3 PPI 16.4
O=C(C[C@@H]1CC[C@@H]2[C@H](COC[C@@H](O)CN2C(=O)c2ccccc2)O1)N1CCOCC1	none (no result: iPSC survival up, ABCB6 inh 2, NRP1-CendR mod)
CCC(=O)N1[C@H](CO)[C@@H]2c3ccccc3N(S(=O)(=O)c3ccccc3F)C[C@@H]21	none (no result: iPSC survival up, ABCB6 inh 2, NRP1-CendR mod)
O=C(N/N=C/c1ccccn1)c1ccc(Br)o1	ARNT TACC3 PPI 69 (no result: GSIS activator)
CCOc1ccc(CCNC(=O)COC(=O)COc2ccc(C(C)=O)cc2)cc1OCC	none
C[C@@H]1CN([C@@H](C)CO)C(=O)Cc2cc(NC(=O)Nc3ccc4c(c3)OCO4)ccc2O[C@H]1CN(C)S(=O)(=O)c1ccc(Cl)cc1	none (no result: iPSC survival up, ABCB6 inh 2, NRP1-CendR mod)
Fc1ccc(NC(=S)Nc2cccc3cnccc23)cc1	none (no result: GSIS activator)
CCOC(=O)c1ccccc1NC(=O)COC(=O)CCCOc1ccccc1	GSIS activator 56 (no result: ARNT TACC3 PPI)
C[C@@H]1CN([C@H](C)CO)C(=O)c2cccc(NC(=O)CCCCCC(=O)Nc3ccccc3N)c2O[C@H]1CN(C)C(=O)Nc1ccc(C(F)(F)F)cc1	none (no result: iPSC survival up, ABCB6 inh 2, NRP1-CendR mod, ARNT TACC3 PPI)
CC(=O)NC(c1ccccc1)c1cc(Cl)c2cccnc2c1O (stereo not given)	none
CCCCCc1c(C)nc(Nc2ccccc2)[nH]c1=O	NRP1-CendR mod 38 (no result: GSIS activator)
O=C(CSc1ncnc2scc(-c3ccccc3)c12)Nc1ccc(C(=O)O)cc1	GSIS activator 147
COc1ccc(CN2C[C@H](C)[C@@H](OC)CN(C)C(=O)c3cc(NC(C)=O)ccc3OC[C@@H]2C)cc1	none (no result: iPSC survival up, ABCB6 inh 2, NRP1-CendR mod)
CCn1nnc(NC(=O)c2sc3ccccc3c2Cl)n1	GSIS activator 43.0 (no result: ARNT TACC3 PPI)
CC(C)(C)OC(=O)NCCC(=O)N/N=C/c1ccc2ncccc2c1	none
CCOc1cc(/C=N/NC(=O)COc2nc(C)cc(COC)c2C#N)ccc1O	none
CNC[C@H]1OCCCC[C@H](C)Oc2ccc(NS(=O)(=O)c3c(C)noc3C)cc2C(=O)N([C@H](C)CO)C[C@H]1C	none (no result: iPSC survival up, ABCB6 inh 2, NRP1-CendR mod)
Fc1ccccc1-c1ccc(C2[C@@H]3CN(Cc4ccccc4)C[C@H]2N3)cc1 (stereo not given in full)	GSIS activator 47! (no result: iPSC survival up, ABCB6 inh 2, NRP1-CendR mod, ARNT TACC3 PPI)
COc1cccc(CNC(=O)CCC2CCCN(C(=O)C3=CC(=O)CC(C)(C)O3)C2)c1 (stereo not given)	NRP1-CendR mod 38 (no result: ARNT TACC3 PPI)
CCOC(=O)c1ccc(-c2c(-c3cc(OC)c(OC)c(OC)c3)noc2C)cc1F	NRP1-CendR mod 25.2
C=CCn1c(Cc2cccc3ccccc23)n[nH]c1=S	none
Cc1nnc(SCC(=O)NNC(=O)CC#N)[nH]c1=O	ARNT TACC3 PPI 48 (no result: GSIS activator)
Cc1c(C)c2ccc(OCc3ccc(C(=O)O)o3)c(C)c2oc1=O	none (no result: GSIS activator)
C[C@H]1CN([C@@H](C)CO)C(=O)Cc2cc(NC(=O)Nc3ccc4c(c3)OCO4)ccc2O[C@H]1CN(C)Cc1ccc(Cl)c(Cl)c1	none (no result: iPSC survival up, ABCB6 inh 2, NRP1-CendR mod, ARNT TACC3 PPI)
Cc1ccc(OCC(=O)N/N=C/c2cccc3cccnc23)cc1	ARNT TACC3 PPI 64

High-throughput results from PubChem.
